In article PMC12820563, “FoxP3 forms a head-to-head dimer in vivo and stabilizes its multimerization on adjacent microsatellites”:
In all, about 16,000 sequences were measured (“rpm ratio (pull-down/input)”: median about 0.5, highest 2% from about 5.5 on). What follows is part of a selection rich in the highest values, with near analogues and random picks from the rest.

molecular target: T1, MBP-FoxP3dN (Mus musculus, UniProt Q99JB6 188-423); assay: PD-seq (MBP pull-down with sequencing); 20 mM Tris-HCl pH 7.5, 100 mM NaCl, 1.5 mM MgCl2, 0.4 uM protein, 0.1 uM dsDNA library, 30 min, room temperature, amylose pull-down; high values mean tight binding; details: protein: recombinant; tags: His6-MBP; chain copies: 2; dsDNA, one strand shown
T1 sequence: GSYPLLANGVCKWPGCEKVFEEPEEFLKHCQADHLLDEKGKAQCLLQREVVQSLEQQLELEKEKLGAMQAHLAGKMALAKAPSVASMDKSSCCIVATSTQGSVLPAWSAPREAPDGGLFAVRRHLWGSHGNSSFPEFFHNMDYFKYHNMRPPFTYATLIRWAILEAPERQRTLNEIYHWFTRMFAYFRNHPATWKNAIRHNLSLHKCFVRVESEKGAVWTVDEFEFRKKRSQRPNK
Summary of the method: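 Amylose resin was used to capture complexes formed during 30 min at room temperature in Tris pH 7.5 buffer with NaCl and MgCl2 between 0.4 µM His6-MBP-tagged mouse FoxP3 or FoxP1 fragment lacking the N-terminus, expressed in E. coli, and 0.1 µM Klenow-filled double-stranded degenerate DNA library. After three washes, the DNA was released with proteinase K, barcoded by PCR and sequenced on Illumina. Binding is pooled-replicate reads-per-million enrichment, pull-down over input.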

| Sequence | binding signal |
| --- | --- |
| GATGATTGTTCTCCCAGCTGATGAATTTTGTCATTCGAGTAAACAAATTTTCCTAATCTTTCTGTTCAAGCGCCATCTAC | 4.89 RPM ratio (pull-down/input) |
| GATGATTGTTCTCCCAGCTGATGAATTTGTTTGGTCGAGTAAACAAATTTTCCTAATCTTTCTGTTCAAGCGCCATCTAC | 7.49 RPM ratio (pull-down/input) |
| GATGATTGTTCTCCCAGCTGATGAATTTTGCGATTCGAGTAAACAAATTTTCCTAATCTTTCTGTTCAAGCGCCATCTAC | 2.4 RPM ratio (pull-down/input) |
| GATGATTGTTCTCCCAGCTGATGAATTCAGCCACTCGAGTAAACAAATTTTCCTAATCTTTCTGTTCAAGCGCCATCTAC | 5.07 RPM ratio (pull-down/input) |
| GATGATTGTTCTCCCAGCTGATGAATTCGGCATCTCGAGTAAACAAATTTTCCTAATCTTTCTGTTCAAGCGCCATCTAC | 7.14 RPM ratio (pull-down/input) |
| GATGATTGTTCTCCCAGCTGATGAATTTTGCCATTCGAGTAAACAAATTTTCCTAATCTTTCTGTTCAAGCGCCATCTAC | 5.66 RPM ratio (pull-down/input) |
| GATGATTGTTCTCCCAGCTGATGAATTGGTAGCCTCGAGTAAACAAATTTTCCTAATCTTTCTGTTCAAGCGCCATCTAC | 0.924 RPM ratio (pull-down/input) |
| GATGATTGTTCTCCCAGCTGATGAATTTGTGTTTTCGAGTAAACAAATTTTCCTAATCTTTCTGTTCAAGCGCCATCTAC | 5.24 RPM ratio (pull-down/input) |
| GATGATTGTTCTCCCAGCTGATGAATTGTCCTATTCGAGTAAACAAATTTTCCTAATCTTTCTGTTCAAGCGCCATCTAC | 0.45 RPM ratio (pull-down/input) |
| GATGATTGTTCTCCCAGCTGATGAATTGCTTTACTCGAGTAAACAAATTTTCCTAATCTTTCTGTTCAAGCGCCATCTAC | 1.22 RPM ratio (pull-down/input) |
| GATGATTGTTCTCCCAGCTGATGAATTTTTTATTTCGAGTAAACAAATTTTCCTAATCTTTCTGTTCAAGCGCCATCTAC | 0.301 RPM ratio (pull-down/input) |
| GATGATTGTTCTCCCAGCTGATGAATTCCTCGACTCGAGTAAACAAATTTTCCTAATCTTTCTGTTCAAGCGCCATCTAC | 0.213 RPM ratio (pull-down/input) |
| GATGATTGTTCTCCCAGCTGATGAATTGCTTCCCTCGAGTAAACAAATTTTCCTAATCTTTCTGTTCAAGCGCCATCTAC | 0.536 RPM ratio (pull-down/input) |
| GATGATTGTTCTCCCAGCTGATGAATTCTGTCATTCGAGTAAACAAATTTTCCTAATCTTTCTGTTCAAGCGCCATCTAC | 4.31 RPM ratio (pull-down/input) |
| GATGATTGTTCTCCCAGCTGATGAATTATTCCATTCGAGTAAACAAATTTTCCTAATCTTTCTGTTCAAGCGCCATCTAC | 0.434 RPM ratio (pull-down/input) |
| GATGATTGTTCTCCCAGCTGATGAATTTGGTGAGTCGAGTAAACAAATTTTCCTAATCTTTCTGTTCAAGCGCCATCTAC | 0.814 RPM ratio (pull-down/input) |

| Sequence | binding signal |
| --- | --- |
| GATGATTGTTCTCCCAGCTGATGAATTATACTTGTCGAGTAAACAAATTTTCCTAATCTTTCTGTTCAAGCGCCATCTAC | 1.05 RPM ratio (pull-down/input) |
| GATGATTGTTCTCCCAGCTGATGAATTTCACGCATCGAGTAAACAAATTTTCCTAATCTTTCTGTTCAAGCGCCATCTAC | 1.01 RPM ratio (pull-down/input) |
| GATGATTGTTCTCCCAGCTGATGAATTTTCCCATTCGAGTAAACAAATTTTCCTAATCTTTCTGTTCAAGCGCCATCTAC | 0.252 RPM ratio (pull-down/input) |
| GATGATTGTTCTCCCAGCTGATGAATTCACAGCATCGAGTAAACAAATTTTCCTAATCTTTCTGTTCAAGCGCCATCTAC | 0.801 RPM ratio (pull-down/input) |
| GATGATTGTTCTCCCAGCTGATGAATTGCATTTTTCGAGTAAACAAATTTTCCTAATCTTTCTGTTCAAGCGCCATCTAC | 3.02 RPM ratio (pull-down/input) |
| GATGATTGTTCTCCCAGCTGATGAATTGTTTGCGTCGAGTAAACAAATTTTCCTAATCTTTCTGTTCAAGCGCCATCTAC | 6.41 RPM ratio (pull-down/input) |
| GATGATTGTTCTCCCAGCTGATGAATTGACTCCCTCGAGTAAACAAATTTTCCTAATCTTTCTGTTCAAGCGCCATCTAC | 0.386 RPM ratio (pull-down/input) |
| GATGATTGTTCTCCCAGCTGATGAATTAATGAATTCGAGTAAACAAATTTTCCTAATCTTTCTGTTCAAGCGCCATCTAC | 0.682 RPM ratio (pull-down/input) |
| GATGATTGTTCTCCCAGCTGATGAATTGCGCCTCTCGAGTAAACAAATTTTCCTAATCTTTCTGTTCAAGCGCCATCTAC | 7.17 RPM ratio (pull-down/input) |
| GATGATTGTTCTCCCAGCTGATGAATTTACGCATTCGAGTAAACAAATTTTCCTAATCTTTCTGTTCAAGCGCCATCTAC | 6.38 RPM ratio (pull-down/input) |
| GATGATTGTTCTCCCAGCTGATGAATTGCGCCATTCGAGTAAACAAATTTTCCTAATCTTTCTGTTCAAGCGCCATCTAC | 6.51 RPM ratio (pull-down/input) |
| GATGATTGTTCTCCCAGCTGATGAATTGGTAGCTTCGAGTAAACAAATTTTCCTAATCTTTCTGTTCAAGCGCCATCTAC | 0.798 RPM ratio (pull-down/input) |
| GATGATTGTTCTCCCAGCTGATGAATTCTGCGGCTCGAGTAAACAAATTTTCCTAATCTTTCTGTTCAAGCGCCATCTAC | 1.01 RPM ratio (pull-down/input) |
| GATGATTGTTCTCCCAGCTGATGAATTTGATTGTTCGAGTAAACAAATTTTCCTAATCTTTCTGTTCAAGCGCCATCTAC | 6.32 RPM ratio (pull-down/input) |
| GATGATTGTTCTCCCAGCTGATGAATTACACTATTCGAGTAAACAAATTTTCCTAATCTTTCTGTTCAAGCGCCATCTAC | 0.606 RPM ratio (pull-down/input) |
| GATGATTGTTCTCCCAGCTGATGAATTGGGAAGGTCGAGTAAACAAATTTTCCTAATCTTTCTGTTCAAGCGCCATCTAC | 0.234 RPM ratio (pull-down/input) |
